# Results published in PubChem BioAssay AID493221 (Johns Hopkins Ion Channel Center, 2011).
# Screen size: about 2,400 compounds; about 1,700 (71%) were called active.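 The calls were made as follows: active = choline transporter activity left, mean of duplicates at 10 µM, below buffer-only control mean minus 3 SD; inactive = the rest.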 The set was probably picked from earlier hits. A selection follows.
# Biological target: High affinity choline transporter 1 (Homo sapiens) (UniProt Q9GZV3)
# Test: CHT inhibitors, confirmation, cell-based, membrane potential dye, duplicate (AID 493221)
# Details: CHT-expressing cells, at 10 µM, LV-to-AA substituted CHT, HEK293 cells
# Chain of High affinity choline transporter 1 (Homo sapiens) (Q9GZV3 whole entry, looked up): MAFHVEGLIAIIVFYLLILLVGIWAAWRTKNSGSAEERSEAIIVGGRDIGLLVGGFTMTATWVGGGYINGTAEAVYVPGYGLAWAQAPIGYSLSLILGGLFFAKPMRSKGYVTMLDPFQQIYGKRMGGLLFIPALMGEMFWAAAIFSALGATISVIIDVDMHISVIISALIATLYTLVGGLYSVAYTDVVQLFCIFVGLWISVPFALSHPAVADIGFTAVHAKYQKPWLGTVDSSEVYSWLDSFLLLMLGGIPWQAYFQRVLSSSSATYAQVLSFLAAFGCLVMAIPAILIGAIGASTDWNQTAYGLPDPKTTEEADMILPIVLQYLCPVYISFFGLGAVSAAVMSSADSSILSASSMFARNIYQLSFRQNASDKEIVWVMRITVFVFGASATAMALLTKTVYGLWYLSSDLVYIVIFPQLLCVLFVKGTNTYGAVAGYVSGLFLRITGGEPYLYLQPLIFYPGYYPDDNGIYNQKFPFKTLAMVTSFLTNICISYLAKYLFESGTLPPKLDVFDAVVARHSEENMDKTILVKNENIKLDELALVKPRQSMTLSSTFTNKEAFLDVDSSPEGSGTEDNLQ
row,SMILES,CHT activity remaining % of control (hits give low values)
1,Cc1ccccc1-n1nnc2c(=O)oc3ccccc3c21,inactive
2,C/C(=N\Nc1nc2ccccc2[nH]1)c1cccs1,19.1% (active)
3,COc1cc2ccccc2cc1C(=O)Nc1ccc(S(=O)(=O)Nc2cc(C)on2)cc1,49.4% (active)
4,COc1ccc(NC(=O)c2sc(N)nc2-c2ccccc2)cc1,53.4% (active)
5,Cc1ccc(SC(CC(=O)c2ccc(C(C)(C)C)cc2)C(=O)O)cc1 (stereo not given),42% (active)
6,COc1nc(OC)nc(N(C)CCO)n1,inactive
7,CCC(=O)Nc1nnc(S(=O)(=O)N(CC(C)C)c2ccccc2)s1,inactive
8,Cc1ccc2nc(Nc3ccccc3)cc(C)c2c1,49.7% (active)
9,CCOc1ccccc1Nc1ccc2nonc2c1[N+](=O)[O-],33.1% (active)
10,OC1CN=C2Sc3ccccc3N2C1 (stereo not given),46.2% (active)
11,CN(C)c1ccc(Nc2c3c4c(cccc4n(C)c2=O)C(=O)c2ccccc2-3)cc1,42.1% (active)
12,CCCCCn1c(=O)c(C(=O)OCC)c(Cl)c2ccccc21,45.3% (active)
13,CCn1c(SCCC(C)C)nnc1-c1c[nH]c2ccccc12,67.1% (active)
14,CCOCCCN(C)C1CCN(C(=O)c2oc3ccccc3c2NC(=O)COc2cccc(C)c2)CC1,44.8% (active)
15,COC(=O)C(C(=O)Nc1cccc(Cl)c1C)C1CCCC1 (stereo not given),inactive
16,CC(C(=O)NC1CCS(=O)(=O)C1)N1C(=O)/C(=C/c2ccc(Cl)cc2)SC1=S (stereo not given),69.7% (active)
17,CCC(C)c1ccc(NC(=S)NCc2ccccn2)cc1 (stereo not given),45.6% (active)
18,COc1ccc(C(=O)NC(C)c2nccs2)cc1OC1CCN(C(C)C)CC1 (stereo not given),22.1% (active)
19,CC1CCN(CCCNC(=O)CN2C(=O)CSc3ccc(S(=O)(=O)N4CCCCC4)cc32)CC1,53.6% (active)
20,Cc1cc(OC(C)C(=O)Nc2ccc(S(=O)(=O)Nc3onc(C)c3C)cc2)cc(C)c1Cl (stereo not given),57.7% (active)
21,O=[N+]([O-])c1ccccc1Nc1ccc(O)cc1,42.1% (active)
22,CC(C)CCn1c(CN(C)Cc2ccccc2)nc2c1c(=O)n(C)c(=O)n2C,inactive
23,O=C(NCCc1ccc2c(c1)OCCO2)c1cc2ccccc2o1,42.2% (active)
24,Cc1ccc2c(C)c(C(=O)N3CCC(N4CCC(C(=O)NC5CC5)CC4)CC3)oc2c1,61.6% (active)
25,CCC(Oc1ccccc1C)C(=O)Nc1ccc(S(=O)(=O)Nc2cc(C)on2)cc1 (stereo not given),46.2% (active)
